Results from PubChem BioAssay (NCATS).
Where “and” joins values, the source holds several entries; their conditions need not be identical. Identical values can stand only once. Inconclusive results are not listed. Unmarked numbers belong to inactive results. Calls of active or inactive are those of the source. Calls come from the whole dose curve; as a rule, active = well fitted curve in the direction sought with a large enough effect; inconclusive = small, poorly fitted or top-dose-only effect, or another doubt; inactive = no such curve, though single readings can be large; an effect the other way counts as inactive or inconclusive.

Assays:
[1] = test system: Zika virus NS2B-NS3 protease; test: Primary screen GU AMC qHTS for Zika virus inhibitors (AID 1347154);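 note: 0% = no-inhibitor control and -100% = no-enzyme control; nearly all actives have a fitted effect of over 70% in size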
Method in brief: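 Unlinked Zika NS2B hydrophilic domain/NS3 protease domain noncovalent complex (25 nM final) in 10 mM Tris-HCl pH 8.0, 0.01% Tween 20, with AMC peptide substrate. Fluorescence (ex 340, em 450 nm) change over 15 min, room temperature; percent inhibition fitted to 4-parameter Hill equation.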

[2] = test system: Zika virus NS2B-NS3 protease (linked construct); test: Confirmatory screen NINDS AMC qHTS for Zika virus inhibitors (AID 1347152); note: nearly all actives have a fitted effect of over 70% in size; note: potency is the fitted concentration of half-maximal effect;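 for activity change, negative = inhibition: AMC fluorescence gain from cleaved Bz-Nle-KRR-AMC substrate over 15 min; top concentration of the series differs between compounds; 0% = no-inhibitor control and -100% = no-enzyme control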
Method in brief: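 Linked NS2B-NS3 protease, 1 nM, in 10 mM Tris-HCl pH 8.0, 0.01% Tween 20; compounds preincubated 15 min at room temperature. Nle-KRR-AMC 10 microM (Km 18.3 µM); 15-min fluorescence change (340/450 nm) fitted to 4-parameter Hill.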

[3] = Confirmatory screen GU Rhodamine qHTS for Zika virus inhibitors qHTS (AID 1347157); details: purified enzyme assay, Rhodamine110 substrate fluorescence, 15 min; note: potency is the fitted concentration of half-maximal effect; nearly all actives have a fitted effect of over 70% in size
Method in brief: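 Unlinked NS2B/NS3, 25 nM; Rhod110 peptide, 1.5 microM; compounds, up to 114 microM. Reaction run 15 min at RT in 10 mM Tris-HCl pH 8.0, 0.01% Tween 20; kinetic fluorescence change fitted with a 4-parameter Hill model.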

[4] = test system: Zika virus NS2B-NS3 protease (unlinked complex); test: Primary screen GU Rhodamine qHTS for Zika virus inhibitors: Unlinked NS2B-NS3 protease assay (AID 1347159); note: nearly all actives have a fitted effect of over 60% in size; note: potency is the fitted concentration of half-maximal effect
Method in brief: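 Compounds, tested up to 114 microM, were incubated for 15 minutes with 25 nM unlinked NS2B-NS3 protease at pH 8.0. Cleavage of 1.5 microM Rhodamine110 substrate was then followed by fluorescence for 15 minutes.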

[5] = test system: Zika virus NS2B-NS3 protease (linked construct); test: Primary screen NINDS Rhodamine qHTS for Zika virus inhibitors (AID 1347160); note: nearly all actives have a fitted effect of over 55% in size; note: potency is the fitted concentration of half-maximal effect; for activity change, negative = inhibition: % is set by controls: 0 for no effect and ±100 for the full control effect
Method in brief: (§1)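 Percent inhibition, normalized to uninhibited and enzyme-free controls, is fitted to a 4-parameter Hill equation. Fluorescence change comes from a 15-min cleavage of 1.5 microM bis-peptide Rhodamine110 substrate by 25 nM linked NS2B-NS3 at room temperature.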

[6] = Confirmatory screen NINDS Rhodamine qHTS for Zika virus inhibitors (AID 1347161); details: purified enzyme assay, Rhodamine110 substrate fluorescence, 15 min; note: potency is the fitted concentration of half-maximal effect; nearly all actives have a fitted effect of over 60% in size
Method in brief: as §1

[7] = test system: Zika virus NS2B-NS3 protease (linked construct); test: 384 well plate NINDS Rhodamine confirmatory qHTS for Zika virus inhibitors (AID 1347164);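 note: fluorescence from protease cleavage of Ac-LKRR-rhodamine 110 substrate; nearly all actives have a fitted effect of over 65% in size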; note: potency is the fitted concentration of half-maximal effect;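 for activity change, negative = inhibition: top concentration of the series differs between compounds; plate controls were no-inhibitor control for no effect and no-enzyme control for full effect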
Method in brief: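 Linked NS2B-NS3 protease (final 5, 30 or 60 nM) preincubated ~15 minutes with compounds, then 10 microM Ac-LKRR-Rhodamine 110 added. Fluorescence (485/538 nm) read after 25 minutes at room temperature, normalized to no-enzyme and no-inhibitor controls.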

[8] = Vero cells viability qHTS for Zika virus inhibitors (AID 1347167); note: % is set by controls: 0 for no effect and ±100 for the full control effect
Method in brief: (§2)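 Counter-screen for cytotoxicity of hits from NS2B-NS3 protease qHTS. Overnight-attached cells (2.5 x 10^5 cells/mL, DMEM/4% FBS) were dosed in titration, incubated 24 to 48 hours, then assayed by CellTiter Glo.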

[9] = HepG2 cells viability qHTS for Zika virus inhibitors (AID 1347168); note: % is set by controls: 0 for no effect and ±100 for the full control effect
Method in brief: as §2

[10] = Tertiary RLuc qRT-PCR qHTS assay for Zika virus inhibitors (AID 1347169); note: nearly all actives have a fitted effect of over 55% in size; note: potency is the fitted concentration of half-maximal effect; for activity change, negative = inhibition: top concentration of the series differs between compounds; % is set by controls: 0 for no effect and ±100 for the full control effect
Method in brief: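 Vero cells (1,000/well) infected with recombinant ZIKV-RLuc (Cambodian) at MOI 1-2 after compound addition, 48-72 hrs at 37 degrees C. Live-cell Renilla luciferase substrate added; luminescence read after 1-1.5 hrs.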

Furin (Homo sapiens) = Furin (Homo sapiens) (UniProt P09958); test: Furin counterscreen qHTS for Zika virus inhibitors (AID 1347149); note: potency is the fitted concentration of half-maximal effect; nearly all actives have a fitted effect of over 70% in size
Method in brief: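 Fluorogenic cleavage of BOC-RVRR-AMC (2 microM final, Km ~15 µM) was monitored (ex 340, em 450 nm) at 37C after 15 min RT preincubation of 5 nM furin with compounds in HEPES pH 7.0 buffer with CaCl2 and Triton X-100. Percent inhibition was fitted to a 4-parameter Hill curve.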

[11] = ZIKV-mCherry secondary qHTS for Zika virus inhibitors (AID 1347158); note: top concentration of the series differs between compounds
Method in brief: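 Vero cells (5,000/well) were given compound, then infected with ZIKV-mCherry at MOI 1 for 48–72 h at 37 °C. After PFA fixation and Hoechst staining, imaging gave percent mCherry-positive cells. The positivity threshold was RFU above 450, 3 SD over negative controls.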

[12] = test system: Zika virus NS2B-NS3 protease (linked); test: 384 well plate NINDS AMC confirmatory qHTS for Zika virus inhibitors (AID 1347163); note: potency is the fitted concentration of half-maximal effect; nearly all actives have a fitted effect of over 50% in size
Method in brief: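 Linked NS2B-NS3 protease (final 5 nM, 30 nM or 60 nM) was preincubated with compounds (final up to 1 mM) for ~15 minutes. Ac-VKTGKR-AMC substrate (final 30 microM) then reacted for 25 minutes at room temperature in the dark. Fluorescence (ex 355/em 460 nm) was normalized to no-enzyme and no-inhibitor controls.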

Furin (Homo sapiens), sequence (P09958 whole entry, looked up): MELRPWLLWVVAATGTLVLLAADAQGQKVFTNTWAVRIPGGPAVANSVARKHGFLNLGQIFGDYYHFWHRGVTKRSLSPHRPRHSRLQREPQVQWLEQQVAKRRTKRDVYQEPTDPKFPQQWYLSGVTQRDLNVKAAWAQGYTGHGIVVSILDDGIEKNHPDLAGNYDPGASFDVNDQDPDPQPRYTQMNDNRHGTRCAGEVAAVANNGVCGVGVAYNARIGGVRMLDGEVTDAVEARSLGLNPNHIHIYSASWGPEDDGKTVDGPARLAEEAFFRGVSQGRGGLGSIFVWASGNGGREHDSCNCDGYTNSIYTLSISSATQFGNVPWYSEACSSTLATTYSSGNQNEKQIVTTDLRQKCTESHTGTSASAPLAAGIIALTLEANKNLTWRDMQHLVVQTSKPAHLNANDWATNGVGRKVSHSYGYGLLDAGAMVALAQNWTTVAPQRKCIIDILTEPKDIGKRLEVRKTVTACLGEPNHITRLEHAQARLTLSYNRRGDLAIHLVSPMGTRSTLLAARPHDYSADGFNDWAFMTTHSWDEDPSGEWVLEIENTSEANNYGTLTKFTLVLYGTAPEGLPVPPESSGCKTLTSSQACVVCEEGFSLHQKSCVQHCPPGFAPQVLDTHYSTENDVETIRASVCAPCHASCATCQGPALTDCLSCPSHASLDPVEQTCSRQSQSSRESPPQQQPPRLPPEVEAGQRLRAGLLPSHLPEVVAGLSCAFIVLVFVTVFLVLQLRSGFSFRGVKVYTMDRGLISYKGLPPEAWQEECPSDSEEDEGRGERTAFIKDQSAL

For `CC1=C(/C=C/C(C)=C/C=C/C(C)=C/CO)C(C)(C)CCC1`, which outcome [1] is on record?
Its outcome is “inactive”.

Which Potency [2] does the source give for `CCOc1ccc(-c2ccc(Cn3c(CC(C)(C)C(=O)O)c(SC(C)(C)C)c4cc(OCc5ccc(C)cn5)ccc43)cc2)cn1` here?
The Potency was 7.84 µM (active).

And the Potency [3]?
The Potency was 1.75 µM (active).

And the Potency [4]?
Its Potency is 2.51 µM (active) and 2.82 µM (active).

What about the Potency [5] of the same compound?
Its Potency is 3.16 µM (active).

And the Potency [6]?
Its Potency is 2.21 µM (active).

And the Potency [7]?
The Potency was “inactive”.

And the outcome [8]?
The outcome was “inactive”.

And the outcome [9]?
The outcome was “inactive”.

And the Potency [10]?
Its Potency is 5.23 µM (active).

For `C=C1CC23CCC4[C@@](C)(CCC[C@@]4(C)C(=O)O)C2CCC1C3` (stereo not given in full), which Potency [3] is on record?
Its Potency is 39.3 µM (active).

What about the Potency [4] of the same compound?
The Potency was 20 µM (active).

What about the Potency [5] of the same compound?
Its Potency is “inactive”.

And the Potency [6]?
Its Potency is 44.1 µM (active).

What about the Potency [10] of the same compound?
Its Potency is “inactive”.

With `CC(NC(=O)Cc1cc(F)cc(F)c1)C(=O)NC(C(=O)OC(C)(C)C)c1ccccc1` (stereo not given) as the compound, how does the outcome [1] read?
The outcome was “inactive”.

What does the source list for `Nc1c(N=Nc2ccc(-c3ccc(N=Nc4cc(S(=O)(=O)O)c5ccccc5c4N)cc3)cc2)cc(S(=O)(=O)O)c2ccccc12`?
Potency (Furin (Homo sapiens)): 37.3 µM (active); Potency [3]: 2.51 µM (active); outcome [11]: inactive; Potency [6]: 2.24 µM (active); Potency [7]: 7.08 µM (active)

For `CC(C)(O)C1CC=C(C(=O)OCC2OC(Oc3c(O)cc(C(=O)O)cc3O)C(O)C(O)C2O)CC1` (stereo not given), which Potency [2] is on record?
Its Potency is “inactive”.

And the Potency [4]?
Its Potency is “inactive”.

What about the Potency [6] of the same compound?
Its Potency is 7.64 µM (active).

What about the outcome [8] of the same compound?
The outcome was “inactive”.

And the outcome [9]?
The outcome was “inactive”.

And the Potency [10]?
The Potency was “inactive”.

What does the source list for `O=S(=O)(O)c1cc(O)c2c(N=Nc3ccc(Nc4ccccc4)c4c(S(=O)(=O)O)cccc34)cc(S(=O)(=O)O)cc2c1`?
Potency [3]: 2.82 µM (active); Potency [6]: 5.62 µM (active); Potency [12]: 12.6 µM (active); Potency [7]: 6.31 µM (active); activity change, negative = inhibition [10]: -4.11% [at 1.74 µM]

For `CCCC(=O)Nc1ncnc2c1ncn2[C@@H]1O[C@@H]2COP(=O)(O)O[C@H]2[C@H]1OC(=O)CCC`, which outcome [1] is on record?
The outcome was “inactive”.

Which results are given for `CC(=O)c1c(C)cc(O)cc1O[C@@H]1O[C@H](CO)[C@@H](O)[C@H](O)[C@H]1O`?
Potency [3]: 30.6 µM (active); Potency [4]: inactive; Potency [10]: inactive

For `O=C(O)CC/C=C\CC[C@H]1[C@@H](N2CCCCC2)[C@@H](O)C[C@@H]1OCc1ccc(-c2ccccc2)cc1`, which outcome [1] is on record?
Its outcome is “inactive”.

Which outcome [1] does the source give for `CCOC(=O)C1=CC2(CC)CCCN3CCc4c(n1c1ccccc41)C32` (stereo not given) here?
Its outcome is “inactive”.

Which activity change, negative = inhibition [1] does the source give for `CCCCC/C=C\C/C=C\CCCCCCCC(=O)O` here?
The activity change, negative = inhibition was 4.61% [at 6.83 µM].

Which Potency [3] does the source give for `OC[C@H]1O[C@@H](Oc2ccc(O)c3cccc(O)c23)[C@H](O)[C@@H](O)[C@@H]1O` here?
Its Potency is 4.85 µM (active).

And the Potency [4]?
The Potency was 10 µM (active).

What about the Potency [5] of the same compound?
Its Potency is “inactive”.

What about the Potency [6] of the same compound?
Its Potency is 6.1 µM (active).

What about the Potency [10] of the same compound?
The Potency was “inactive”.

For `COC(=O)C1=C(C)NC(C)=C(C(=O)OCCCN2CCC(c3ccccc3)(c3ccccc3)CC2)[C@H]1c1cccc([N+](=O)[O-])c1`, which outcome [1] is on record?
The outcome was “inactive”.
